This excerpt belongs to a sample that is enriched for hits.
CHX counter: Cycloheximide Counterscreen for Small Molecule Inhibitors of Shiga Toxin; actives 12% (n = 300,000); max response, %; AID 2314, 2010; cell reporter, cycloheximide protein synthesis inhibition counterscreen; in the data active means max response mostly above about 13%, no sharp cut-off; inactive means mostly below about 14%; further: read at 38.3 µM for the half of the compounds with a filed dose; 0% is about no effect
Shiga toxin inh: A qHTS for Small Molecule Inhibitors of Shiga Toxin; inhibition, % at 38.7 µM; Vero cells, Shiga toxin protein synthesis inhibition reporter; actives 9.2% (n = 290,000); in the data active means inhibition mostly above about 28%, no sharp cut-off; inactive means mostly below about 43%; further: 0% is about no effect
SARS PLpro yeast: qHTS of Yeast-based Assay for SARS-CoV PLP; actives 0.19% (n = 330,000); S. cerevisiae expressing SARS-CoV PLpro, growth rescue; Potency, µM (doses to about 32.9 µM), for the others: at the highest dose activity, positive = growth rescue, actives largely listed as activators; calls by dose curve; further: potency means the concentration at half of the fitted maximal effect; 0% is about no effect; nearly all actives have a fitted effect of over 55% in size
AMA1-RON2 inh: qHTS for Inhibitors of AMA1-RON; Towards Development of Antimalarial Drug Lead: Primary Screen; Potency, µM (top dose mostly 58.2 µM), without a hit: at the highest dose activity change, negative = inhibition, hits mostly inhibitors; Plasmodium falciparum AMA1 (3D7) - RON2 peptide interaction; AlphaScreen AMA1-biotinylated RON2 peptide binding; actives 0.2% (n = 360,000); AID 720542, 2013;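 further: potency means the concentration at half of the fitted maximal effect; 0% = vehicle wells and -100% = peptide control; nearly all actives have a fitted effect of over 45% in size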
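AMA1 (3D7) with his tag at 25 nM final met compounds first, then biotinylated RON2 peptide at 25 nM; detection used donor plus acceptor beads, 10 µg/mL apiece, read by AlphaScreen after 30 min at room temperature.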
AmpC no deterg: qHTS Inhibitors of AmpC Beta-Lactamase (assay without detergent); P00811; AmpC nitrocefin hydrolysis, absorbance 480 nm, 0.0001% Triton; Potency, µM (highest dose often 57.1 µM), for the others: top-dose activity change, negative = inhibition, usual class: inhibitors; actives 0.52% (n = 330,000); AID 485341, 2010;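 further: potency means the concentration at half of the fitted maximal effect; plate controls were no compound for no effect and no enzyme for full effect; nearly all actives have a fitted effect of over 20% in size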
Target sequence (P00811 whole entry, looked up): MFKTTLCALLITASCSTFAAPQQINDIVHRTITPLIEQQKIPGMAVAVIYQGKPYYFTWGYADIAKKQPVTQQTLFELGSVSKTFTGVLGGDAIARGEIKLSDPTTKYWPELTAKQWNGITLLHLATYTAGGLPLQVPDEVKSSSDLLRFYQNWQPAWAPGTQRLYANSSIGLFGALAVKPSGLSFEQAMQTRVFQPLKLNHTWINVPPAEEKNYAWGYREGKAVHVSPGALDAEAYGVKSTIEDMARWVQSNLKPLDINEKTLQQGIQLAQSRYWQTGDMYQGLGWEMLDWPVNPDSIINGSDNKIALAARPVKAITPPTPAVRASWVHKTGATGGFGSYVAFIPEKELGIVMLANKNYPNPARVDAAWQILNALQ
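20 mM phosphate pH 7.0 + 0.01% (detergent screen) or 0.0001% Triton X-100; 5.3 nM AmpC reagent; cpd preinc 15 min RT; nitrocefin (800 uM stock) to start; A480 q20 s × 4 min; Activity was normalised to no-enzyme and no-compound control wells.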
AmpC detergent: qHTS Inhibitors of AmpC Beta-Lactamase (assay with detergent); AmpC hydrolysis of nitrocefin, absorbance 480 nm, 0.01% Triton; AID 485294, 2010; Potency, µM (titrated, usually from 114 µM), inactives show top-dose activity change, negative = inhibition, actives largely listed as inhibitors; P00811; actives 0.041% (n = 370,000);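 further: potency means the concentration at half of the fitted maximal effect; 0% = no-compound wells and -100% = no-enzyme wells; nearly all actives have a fitted effect of over 25% in size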
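AmpC (5.3 nM in the dispensed reagent) in 20 mM phosphate pH 7.0 with 0.01% (detergent screen) or 0.0001% Triton X-100 was preincubated with compounds for 15 min at room temperature. Nitrocefin was then added from an 800 uM solution, and hydrolysis was followed at 480 nm.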
An asterisk follows results filed as active; [ ] = another dose, or the depositor's remark. Unless noted, the call rests on the fitted dose curve; in most records, active means well fitted curve in the direction sought with a large enough effect; inconclusive means small, poorly fitted or top-dose-only effect, or another doubt; inactive means no such curve, though single readings can be large; an effect the other way counts as inactive or inconclusive.

Screening CC(=O)c1ccc(N2CCN(C(=O)Nc3ccc(F)cc3)CC2)cc1 returned CHX counter 21*, Shiga toxin inh 42, SARS PLpro yeast -10%, AmpC no deterg -2% and AmpC detergent -3%.
Screening CCCN(C(=O)/C=C/c1ccc(S(=O)(=O)N(CC)CC)cc1)C1CCS(=O)(=O)C1 (centres undefined) returned SARS PLpro yeast 0%, AMA1-RON2 inh -3%[11.6 µM] and AmpC no deterg 45%.
For COC(=O)c1cn[nH]c1NC(=S)Nc1ccc(C)cc1Cl the results were CHX counter 27*, Shiga toxin inh 74*, SARS PLpro yeast -6%, AMA1-RON2 inh 40%, AmpC no deterg -36% and AmpC detergent -10%.
CC(NC(N)=O)C(=O)OCC(=O)c1ccc(-c2ccccc2)cc1 (centres undefined) was read as CHX counter 36*, Shiga toxin inh 43*, SARS PLpro yeast -1%, AMA1-RON2 inh -1%, AmpC no deterg -6% and AmpC detergent 3%.
`O=C(Nc1ccc2c(c1)OCCO2)c1cc2sccc2n1Cc1ccc(F)cc1` gave CHX counter 31*, Shiga toxin inh 65*, SARS PLpro yeast -8%, AMA1-RON2 inh -29%, AmpC no deterg -48% and AmpC detergent -3%.
For CCCCn1c(NCc2ccc3c(c2)OCO3)nc2ccccc21 the results were CHX counter 12*, Shiga toxin inh 29, SARS PLpro yeast 10%, AMA1-RON2 inh 9%, AmpC no deterg -3% and AmpC detergent inconclusive.
COc1ccccc1NC(=O)Nc1nc(CC(=O)Nc2ccc(N(C)C)cc2)cs1 was read as SARS PLpro yeast -4%, AMA1-RON2 inh 18µM*, AmpC no deterg -48% and AmpC detergent inconclusive.
For CCOC(=O)C1CCN(C(=O)Nc2ccc3c(c2)nc(C)n3C)CC1 the results were CHX counter 49*, Shiga toxin inh 53*, SARS PLpro yeast 7%, AMA1-RON2 inh -1%, AmpC no deterg -24% and AmpC detergent 1%.
Screening O=C(Nc1ccc(Cl)cc1)c1csc(-c2ccccc2)n1 returned CHX counter 8, Shiga toxin inh 5, SARS PLpro yeast -14%, AMA1-RON2 inh 22%, AmpC no deterg -30% and AmpC detergent -1%.
`CCCC1NC(=O)c2cc3ccccc3cc2-n2c1nc1ccc(C)cc1c2=O` (centres undefined) gave AMA1-RON2 inh 9%.
Screening COc1ccccc1C(=O)Nc1cc2ccccc2oc1=O returned CHX counter 19*, Shiga toxin inh 43*, SARS PLpro yeast 4%, AMA1-RON2 inh 14%, AmpC no deterg 12% and AmpC detergent 3%.
Screening O=C(Nc1ccc(N2CCCC2)cc1)c1cc(Cl)ccc1Cl returned CHX counter 13*, SARS PLpro yeast 1%, AMA1-RON2 inh -15%, AmpC no deterg -25% and AmpC detergent -12%.
`CC(C)CC(=O)/C=C/n1c(=S)oc2ccccc21` gave CHX counter 2, Shiga toxin inh -9, SARS PLpro yeast -4%, AMA1-RON2 inh -7%, AmpC no deterg -24% and AmpC detergent inconclusive.
`O=c1cc(-c2ccccc2Cl)oc2cccc(O)c12` gave CHX counter 39, Shiga toxin inh -10, SARS PLpro yeast 12%, AMA1-RON2 inh 1%, AmpC no deterg -10% and AmpC detergent 3%.
`O=C1OCC/C1=C\c1ccccc1O` gave CHX counter -3, Shiga toxin inh 2, SARS PLpro yeast -1%, AMA1-RON2 inh 22%, AmpC no deterg -10% and AmpC detergent -10%.
CCc1ccc(C2c3c(oc4ccc(C)cc4c3=O)C(=O)N2c2nc(C)c(C)s2)cc1 (centres undefined) was read as AmpC detergent 21%.
